Laboratory results as given in PubChem BioAssay AID1159580 (chemical genetic matrix, 2015).
In all, about 5,500 compounds went through this assay and about 2,000 (36%) were called active. Another 18% or so got no clear call; they are omitted. Rule as the data show it: active = normalized growth mostly below about 0.91 (no sharp cut-off); inconclusive = no clear call, values can overlap the other calls; inactive = mostly above about 0.92. The list shows a part of the results.

Assay: chemical genetic growth profiling, strain panel (AID 1159580);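 also: tested at 20 µM; growth read once vehicle control cultures reached saturation at 30 °C; 1 = growth at the plate median or of vehicle wells; lower values mean less growth of the strain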
Conditions: S. cerevisiae deletion strains, growth OD
[1] = locus YAL040C, strain CLN3, stronger effect = lower value
[2] = locus YDR363W, strain ESC2, stronger effect = lower value
[3] = locus YER002W, strain NOP16, stronger effect = lower value
[4] = locus YGR229C, strain SMI1, stronger effect = lower value
[5] = locus YNL153C, strain GIM3, stronger effect = lower value
[6] = locus YNL175C, strain NOP13, stronger effect = lower value
[7] = locus YNL197C, strain WHI3, stronger effect = lower value
[8] = locus YNL224C, strain SQS1, stronger effect = lower value
[9] = locus YOR083W, strain WHI5 (second series), stronger effect = lower value

Measured: normalized growth

CCCCCCC/C=C\CCCCCCCCC(=O)O
inactive: [1] 1.01 | locus YCL061C, strain MRC1 (second series), stronger effect = lower value 1.01 | [2] 1.02 | [3] 1.03 | [4] 1.01 | locus YMR307W, strain GAS1, stronger effect = lower value 1.01 | [5] 0.946 | [6] 0.996 | [7] 1.01 | [8] 1.01 | [9] 1.01

CCCCC/C=C\C/C=C\C/C=C\C/C=C\CCCC(=O)NCC(=O)O
inactive: [1] 1.02 | locus YDR150W, strain NUM1, stronger effect = lower value 1.03 | [2] 1.02 | [3] 1.02 | locus YGR078C, strain PAC10, stronger effect = lower value 0.985 | [4] 0.963 | [5] 1.07 | [6] 0.941 | [7] 1.01 | [8] 0.979 | [9] 0.962
